Laboratory results published in PubChem BioAssay (EPA / NIEHS).
“And” between values parts separate entries of the source, which are not always exact repeats. Equal values may be shown once. The source made the active and inactive calls. Rule for the calls: active = hit-call score of the fitted dose curve at least 0.9, where 1 is the maximum; inactive = score below 0.9.

Assay: BSK_3C_uPAR: BioMAP Diversity Plus: 3C Assay for Urokinase-type plasminogen activator receptor (uPAR) Biomarker Activity (AID 2282998)
Details: BioMAP 3C HUVEC, uPAR biomarker ELISA; actives raise or lower the signal
Method: BSK_3C is a cell-based, multiplexed-readout assay that uses umbilical vein endothelium, a human vascular primary cell, with measurements taken at 24 hours after chemical dosing in a 96-well plate.BSK_3CAR is an assay component measured in the BSK_3C assay. It measures uPAR antibody related to regulation of gene expression using ELISA technology.Data from the assay component BSK_3CAR was analyzed into 1 assay endpoint. This assay endpoint, BSK_3CAR, was analyzed with bidirectional fitting relative to DMSO as the negative control and baseline of activity. Using a type of binding reporter, gain or loss-of-signal activity can be used to understand changes in the signaling as they relate to the gene PLAUR. Furthermore, this assay endpoint can be referred to as a primary readout, because this assay has produced multiple assay endpoints where this one serves a signaling function. To generalize the intended target to other relatable targets, this assay endpoint is annotated to the cytokine intended target family, where the subfamily is plasmogen activator.
The levels of cell surface (or secreted, indicated by the prefix "s") biomarker endpoints were measured by ELISA. Overt cytotoxicity to cells in confluent adherent cultures (all systems other than the BT system) was assessed by measuring total protein levels using sulforhodamine B (SRB) staining in parallel cultures at the time of biomarker measurements, indicated as SRB endpoints. For proliferation assays for adherent cell types, individual cell types are cultured at sub-confluence and relative cell numbers quantified by SRB staining at time points optimized for each system (48 h: 3C and CASM3C systems; 72 h: BT and HDF3CGF systems; 96 h: SAg system). SRB was performed by staining cells with 0.1% SRB after fixation with 10% TCA and reading wells at 560 nm.Viability and proliferation of PBMC (T cells) was quantified by Alamar Blue reduction for the SAg and BT systems. For PBMC viability (referred to as PBMC Cytotoxicity within the assay endpoint names), cells were plated (75,000/well in a 96-well plate) and then chemical samples added for 1 h before addition of activators, SEB and TSST-1 (20 ng/mL final concentration each). Cells were incubated for 90 h. Then, Alamar Blue (20 uL/well) (Invitrogen, Cat DAL1100) was added for 6 h, and the plates were read with a fluorescence microplate reader at 546/580 nm (excitation/emission). For PBMC proliferation, cells were plated and activated as above but incubated for only 16 h prior to addition of Alamar Blue. Plates were read after 6 h.
For `Oc1cccc2ccccc12`, the outcome was “inactive”. With `CN(C)CCC(c1ccc(Cl)cc1)c1ccccn1` (configuration not stated) the outcome was “inactive”. In the case of `CCC(C)=NO`, the outcome is reported as “inactive”. With `OC(C(F)(F)F)(C(F)(F)F)C(O)(C(F)(F)F)C(F)(F)F` the AC50 was 13.8 µM (active) and 10.7 µM (active). With `C1CN(CCOCCN2CCOCC2)CCO1` the outcome was “inactive”. For `CN(C)Cc1cc(C(C)(C)C)c(O)c(C(C)(C)C)c1`, the outcome was “inactive”. In the case of `CCC[Si](OC(C)=O)(OC(C)=O)OC(C)=O`, the outcome is reported as “inactive”. For `CC[N+](CC)(CC(=O)Nc1c(C)cccc1C)Cc1ccccc1`, the outcome was “inactive”. For `CCCCC(CC)COC(=O)C=Cc1ccc(OC)cc1` (configuration not stated), the AC50 was 35.3 µM (active) and 26.2 µM (active). In the case of `COc1cc(CNC(=O)CCCC/C=C/C(C)C)ccc1O`, the outcome is reported as “inactive”. With `CCCCCCCCCCCCCCCCCC[N+](C)(C)C` the AC50 was 1.27 µM (active). In the case of `O=[N+]([O-])c1cc(S(=O)(=O)Nc2ccccc2)ccc1Nc1ccccc1`, the AC50 is reported as 26 µM (active) and 17.8 µM (active). For `CCCCCCCCCCC1CO1` (configuration not stated), the AC50 was 33.7 µM (active). For `COc1ccc(C(=O)c2ccccc2O)c(O)c1`, the AC50 was 17.3 µM (active) and 20 µM (active). For `CCCCCCCCCC/C=C/C1CC(=O)OC1=O` (configuration not stated), the outcome was “inactive”. For `Cc1cccnc1`, the outcome was “inactive”. With `Cc1cc(-n2nc3ccc(Cl)cc3n2)c(O)c(C(C)(C)C)c1` the outcome was “inactive”. In the case of `CN(C)c1ccc(C(c2ccccc2)c2ccc(N(C)C)cc2)cc1`, the outcome is reported as “inactive”. For `O=C(C(=O)c1ccccc1)c1ccccc1`, the outcome was “inactive”. In the case of `Cc1c(C(N)=O)cc([N+](=O)[O-])cc1[N+](=O)[O-]`, the outcome is reported as “inactive”. For `CC(C)C1OCCN1CCOC(=O)NCCCCCCNC(=O)OCCN1CCOC1C(C)C` (configuration not stated), the outcome was “inactive”. For `COC(=O)/C=C\C(=O)OC`, the outcome was “inactive”. For `CC(C)CC(=O)CC(C)CC(C)C` (configuration not stated), the AC50 was 30.9 µM (active). With `Sc1nc2ccccc2s1` the outcome was “inactive”. With `COc1ccccc1Oc1c(NS(=O)(=O)c2ccc(C(C)(C)C)cc2)nc(-c2ncccn2)nc1OCCO` the outcome was “inactive”. For `CCCCCCC(O)CCCCCCCCCCC(=O)OC` (configuration not stated), the outcome was “inactive”. In the case of `CC[N+](CC)(CC(=O)Nc1c(C)cccc1C)Cc1ccccc1` (tested in a mixture with another compound), the outcome is reported as “inactive”.
